tim23-1 inh: growth inhibitors of tim23-1 mutant yeast, primary screen, luminescence, uHTS. S. cerevisiae tim23-1 growth, BacTiter-Glo luminescence, 24 h. inhibition, % at 20 µM. 330,000 compounds, 1.3% hits;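 active = growth inhibition of the mutant yeast at or above 50%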;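 note: temperature-sensitive mutant grown at 25 °C; plate controls were DMSO-treated mutant yeast for no effect and medium wells lacking yeast for full effect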
PfHsp90 yeast 2: growth inhibition of PfHsp90-expressing yeast, primary screen, antimalarial PfHsp90 inhibitor project, S. cerevisiae, BacTiter-Glo luminescence, single point, set 2; 310,000 compounds, 0.32% hits; inhibition, % at 9.4 µM; BacTiter-Glo ATP, 48 h; yeast lacking PDR1 and PDR3 efflux regulators;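 active = every replicate shows inhibition above about 80%, whatever the replicate mean, limit read from the data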;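 note: 0% = DMSO neutral controls and 100% = 20 µM radicicol positive controls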
tim10-1 inh: growth inhibitors of tim10-1 mutant yeast, primary screen, luminescence, uHTS; AID 463190, 2010; S. cerevisiae tim10-1 ts strain growth, BacTiter-Glo, 24 h; inhibition, % at 20 µM; 330,000 compounds, 2.2% hits;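 active = inhibition of at least 40%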;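 note: mutant grown at 25 °C; 0% = DMSO wells with yeast and 100% = wells holding no yeast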
NALP1 yeast inh: NALP1 inflammasome inhibitors in reconstituted yeast, colorimetric, S. cerevisiae, triplicate retest. S. cerevisiae NALP1/ASC/caspase-1 growth, X-gal OD620, 72 h. inhibition, % at 10 µM. 280,000 compounds, 0.61% hits; in the data active = inhibition mostly above about 24%, no sharp cut-off; inactive = mostly below about 32%
TIM10 inh: growth inhibitors of isogenic TIM10 control yeast, primary screen, counter-screen for tim10-1 yeast inhibitor project, luminescence, uHTS | S. cerevisiae TIM10 strain growth, BacTiter-Glo luminescence, 24 h | inhibition, % at 10 µM | 330,000 compounds, 1.4% hits | AID 463195, 2010;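 active = inhibition of 40% or more at the single tested concentration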;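 note: wild-type TIM10 isogenic control strain grown at permissive 25 °C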
NALP3 yeast inh: NALP3 inflammasome inhibitors in reconstituted yeast, primary screen, luminescence, uHTS; inhibition, % at 10 µM; AID 2825, 2010; 330,000 compounds, 0.39% hits; Yeast reconstituted NLRP3/ASC/caspase-1, beta-gal luminescence, 24 h;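 active = inhibition of 50% or more; inactive = inhibition below 50%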;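 note: plate controls were induced DMSO wells for no effect and uninduced yeast grown without galactose for full effect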
tim10 confirm: growth inhibitors of wild-type TIM10 yeast, confirmation, counter-screen for tim10-1 synthetic lethality project, single concentration, luminescence, S. cerevisiae | shares compounds with TIM10 inh | 4,600 compounds, 63% hits | S. cerevisiae tim10 strain growth, BacTiter-Glo luminescence, 24 h | inhibition, % at 10 µM;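 active = inhibition of yeast growth at or above a set limit in either of two replicates at 10 µM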;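 note: this counterscreen used the strain with wild-type TIM10; 0% = yeast with DMSO and 100% = medium wells lacking yeast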
tim23-1 confirm: tim23-1 mutant yeast growth inhibitors, confirmation, luminescence, single concentration; 4,400 compounds, 83% hits; shares compounds with tim23-1 inh; inhibition, % at 20 µM; S. cerevisiae tim23-1 growth, BacTiter-Glo luminescence, 24 h; AID 463218, 2010;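 active = inhibition above about 39% in either of two replicate wells at 20 µM, limit read from the data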;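 note: temperature-sensitive tim23-1 mutant grown at 25 °C; 0% = DMSO wells with yeast and 100% = medium wells without yeast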
* marks the source's active call; other numbers are inactive results; / = not tested or not shown. This is a sample that favours compounds with a hit; in the whole collection about 4.2% have one here.

SMILES	tim23-1 inh	PfHsp90 yeast 2	tim10-1 inh	NALP1 yeast inh	TIM10 inh	NALP3 yeast inh	tim10 confirm	tim23-1 confirm
O=C(Cn1c(S(=O)(=O)Cc2ccccc2)nc2ccccc21)N1CCCCC1	5	-5	21	-37	4	13	/	/
C/C(=N\Nc1cccc2cccnc12)c1ccccn1	18	-6	13	-2	-14	22	/	/
O=C1OCC2=C1C(c1ccccc1)CC(=O)N2c1ccc(F)cc1 (stereo not given)	9	/	22	-8	-24	11	/	/
N#CCC(=O)Nc1ccc(C(=O)NCCc2c[nH]c3ccccc23)cc1	-6	-18	-1	-5	9	16	/	/
CCC(C)(C)C1CCc2[nH]nc(C(=O)NN)c2C1 (stereo not given)	20	11	11	-8	-14	22	/	/
Cc1ccccc1-c1nc2cc(NC(=O)C3CC3)ccc2o1	71*	12	16	20	63*	35	54*	75*
Nc1nccnc1C(=O)OCC(=O)NNC(=O)c1ccccc1	-3	-31	-15	5	0	-3	/	/
Nc1ccc(Nc2ccccc2N)cc1	26	-43	35	17	-5	34	/	/
O=C1CCCCCN1Sc1ccccc1	58*	-60	31	2	51*	7	35*	29
OCCCn1c(C2CCCN2c2nc(-c3ccc(F)cc3)cs2)nc2cc(C(F)(F)F)ccc21 (stereo not given)	18	/	5	/	-36	26	/	/
CCc1ccc(C(=O)OCC(=O)c2c(N)n(CC(C)C)c(=O)n(C)c2=O)cc1	22	14	24	-1	28	10	/	/
CCOC(=O)C1(CC2CCCCO2)CCN(S(=O)(=O)c2cccc(F)c2)CC1 (stereo not given)	28	44	-4	1	11	20	/	/
Cc1cccc(-c2nc(Nc3cccc(O)c3)c3ccccc3n2)c1	78*	-44	6	21	53*	38	50*	24
Cc1cc(C(=O)OCC(=O)N(C)c2ccccc2)ccc1[N+](=O)[O-]	16	/	21	-4	-2	-19	/	/
CCn1c(CSc2nc3ccccc3s2)nc2ccccc21	54*	-23	37	16	51*	18	44*	52*
CC1=CC(C)(C)NC(=S)N1C(C)c1ccccc1 (stereo not given)	62*	-22	24	-14	46*	6	28	33
Cc1ccc(C(C)C)cc1OCC(=O)Nc1ccc(-n2cnnn2)cc1	12	/	-5	/	4	28	/	/
O=C1/C(=C/c2ccc(O)cc2)COc2ccccc21	78*	4	39	18	46*	49	36*	50*
O=[N+]([O-])c1ccc(Cl)cc1Sc1nc2ccccc2o1	24	-1	13	9	20	-12	/	/
Cc1cccc(C(=O)Oc2ccc(/C=N/O)cc2)c1	62*	-16	28	-17	42*	31	32*	50*
COC(=O)c1ccc([C@H](NC(=O)c2ccco2)[C@]2(C)C[C@H]2C2CCCCC2)cc1	31	-8	19	/	15	-15	/	/
CCOc1ccc2cc(C#N)c(SCC(=O)N3CCC(C)CC3)nc2c1	52*	/	36	2	59*	9	14	50*
CCN(CC(=O)Nc1c(F)cccc1F)C(=O)c1ccc(=O)n(C)n1	/	7	/	/	/	/	/	/
CSC1=NC(=O)/C(=C\c2cccc3ccccc23)S1	76*	-7	12	-19	41*	0	26	51*
O=C(Nc1nccs1)c1ccc2c(=O)n3c(nc2c1)CCCCC3	52*	10	6	36	49*	36	44*	66*
SMILES	tim23-1 inh	PfHsp90 yeast 2	tim10-1 inh	NALP1 yeast inh	TIM10 inh	NALP3 yeast inh	tim10 confirm	tim23-1 confirm
COc1ccc(C(=O)CCN2CCCCCC2)cc1	27	/	39	-19	12	11	/	/
O=C(Nc1nccs1)c1ccc(S(=O)(=O)c2ccccc2)cc1	-6	4	7	15	4	-5	/	/
Cc1[nH]c2ccccc2c1N=Nc1ccccc1F	72*	1	-18	-11	50*	22	55*	-51
Cc1cc(OC(=O)c2c(C)cc(OC(=O)c3c(C)cc(O)cc3O)cc2O)cc(O)c1C(=O)O	34	-22	31	/	8	5	/	/
C/C(=N/NS(=O)(=O)c1ccc(Cl)cc1)c1ccncc1	13	25	25	18	17	4	/	/
O=C(NC(=S)Nc1ccc(O)cc1)C1CCCC1	54*	16	38	/	44*	12	33*	54*
COc1ccc(-n2c(NN)nc3sc4c(c3c2=O)CCCC4)cc1	70*	/	34	-11	49*	27	3	62*
Cn1c(SCc2ccc(Br)cc2)nnc1-c1cccs1	57*	-17	37	-3	57*	43	30*	61*
COc1ccc(O)c(-c2cc(-c3ccccc3Cl)[nH]n2)c1	81*	-17	39	-5	50*	-8	57*	72*
CCOC(=O)c1sc(NC(=O)CSc2nc(-c3ccco3)cc(C(F)(F)F)n2)c(C(=O)OCC)c1C	/	6	/	/	/	/	/	/
O=C(Nc1cccc(-c2csc(Nc3ccccc3)n2)c1)c1ccccc1	54*	-46	33	/	48*	28	44*	46*
Cc1ccc(-n2c(-c3ccccc3)n[nH]c2=S)cc1	24	-6	33	-15	21	15	/	/
COc1ccc(OC)c(S(=O)(=O)Nc2cccc3c(O)cccc23)c1	12	/	14	/	3	14	/	/
CCOC(=O)c1sc(NC(=O)c2sccc2C)cc1C	50*	21	39	-9	74*	34	62*	71*
COc1ccc(CCNC(=O)CN2c3cccc4cccc(c34)S2(=O)=O)cc1OC	13	-5	17	-3	0	5	/	/
COc1ccc(N2C(=NC(=O)c3ccccc3)SC3CS(=O)(=O)CC32)cc1 (stereo not given)	6	2	6	14	-10	1	/	/
Cc1ccc2cc3cc(C(=O)N4CC(C)CC(C)C4)oc3nc2c1 (stereo not given)	53*	31	38	-30	48*	-7	39*	60*

Assay outcomes from PubChem BioAssay.
